Each structure is given as a SMILES string. Among all 39,000 compounds or so, about 3,300 (8.5%) were called active. What follows is part of a selection rich in actives, with near analogues and random picks from the rest.

The test has as its system HepG2. Nature of the test: cytotoxicity call (relative viability < 0.9). As to conditions: 10 µM.
In the case of `C[C@H](CO)N1C[C@H](C)[C@H](CN(C)Cc2ccc(C(F)(F)F)cc2)OCCCC[C@H](C)Oc2ccc(NC(=O)c3ccccc3)cc2C1=O`, the cytotoxicity call is “inactive”.
Next, `C[C@H]1CCCCO[C@H](CN(C)C(=O)C2CCCCC2)[C@@H](C)CN([C@@H](C)CO)C(=O)c2cc(NC(=O)c3ccncc3)ccc2O1`: “inactive”; `COc1cccc(NC(=O)N(C)C[C@@H]2Oc3cc(Br)ccc3S(=O)(=O)N([C@@H](C)CO)C[C@H]2C)c1`: “inactive”; `C[C@H](CO)N1C[C@H](C)[C@@H](CN(C)Cc2ccc(C(F)(F)F)cc2)Oc2ccc(NC(=O)Nc3ccccc3)cc2C1=O`: “active”.
Consider `C[C@@H]1CN([C@H](C)CO)C(=O)c2cc(NC(=O)Nc3ccc(F)cc3)ccc2O[C@@H](C)CCCCO[C@@H]1CN(C)Cc1ccc(C(F)(F)F)cc1`, for which the cytotoxicity call is “inactive”.
`COCc1cn(CC[C@@H]2CC[C@H](NC(=O)CCN3CCCCC3)[C@@H](CO)O2)nn1`: the cytotoxicity call was “inactive”.
Next, `CN1C(=O)c2cc(NC(=O)Cc3cccs3)ccc2OC[C@H]2O[C@H](CC(=O)NCCCN3CCOCC3)CC[C@H]21`: “inactive”; `CO[C@@H]1CN(C)C(=O)c2cc(NC(=O)NC(C)C)ccc2OC[C@@H](C)N(Cc2ccc(-c3ccccn3)cc2)C[C@H]1C`: “inactive”; `COCC1=C(C(=O)OC(C)OC(=O)OC(C)C)N2C(=O)C(NC(=O)C(=NOC)c3csc(N)n3)C2SC1` (centres undefined): “inactive”.
For `COc1ccc([Si](C)(C)[C@H]2[C@H](CC(=O)N3Cc4ccccc4C[C@H]3CO)O[C@@]3(C(=O)N(Cc4cccc(N5C(=O)c6cccc7cccc5c67)c4)c4ccccc43)[C@@H]2C)cc1` the value was “active”.
`Cc1noc(C)c1S(=O)(=O)N(C)C[C@H]1Oc2ccc(NC(=O)c3ccncc3)cc2C(=O)N([C@H](C)CO)C[C@@H]1C`: the cytotoxicity call was “inactive”.
In the case of `C[C@H]1CN([C@@H](C)CO)C(=O)c2cc(NC(=O)Nc3cccc4ccccc34)ccc2O[C@@H]1CN(C)Cc1ccncc1`, the cytotoxicity call was “inactive”.
On to `C[C@@H]1CN([C@H](C)CO)C(=O)c2cc(NC(=O)CCCCCC(=O)Nc3ccccc3N)ccc2O[C@@H]1CN(C)Cc1ccc(Oc2ccccc2)cc1`, for which the cytotoxicity call is “active”.
On to `C[C@@H]1CCCCO[C@H](CN(C)C(=O)Nc2ccc(C(F)(F)F)cc2)[C@@H](C)CN([C@H](C)CO)C(=O)c2cc(NS(C)(=O)=O)ccc2O1`, for which the cytotoxicity call is “inactive”.
Turning to `Cc1ccc2nccc(C(=O)N3CCC[C@@H](Cn4cc(C(C)(C)N)nn4)C3)c2c1`, the cytotoxicity call is “inactive”.
For `CCNC(=O)c1cccc(NS(C)(=O)=O)c1` the value was “inactive”.
Turning to `COc1ccc(S(=O)(=O)N(C)C[C@H]2Oc3ccc(NC(=O)Cc4ccccc4)cc3CC(=O)N([C@@H](C)CO)C[C@@H]2C)cc1`, the cytotoxicity call is “inactive”.
As to `C[C@@H]1CN([C@H](C)CO)C(=O)c2cc(NC(=O)Nc3ccc(C(F)(F)F)cc3)ccc2O[C@@H]1CN(C)Cc1ccc(C(=O)Nc2ccccc2N)cc1`, the cytotoxicity call was “active”.
`CO[C@@]1(C2=NCCN2)COc2ccccc2O1`: the cytotoxicity call is “inactive”.
Next, `CCS(=O)(=O)NCC[C@@H]1CC[C@@H](NS(=O)(=O)c2ccccc2C)[C@H](CO)O1`: “inactive”; `CC(C)NCC(O)COc1ccc(COCCOC(C)C)cc1.O=C(O)C=CC(=O)O` (centres undefined): “inactive”; `CN1CCN(C(=O)C[C@H]2CC[C@H](NC(=O)Cc3ccccn3)[C@H](CO)O2)CC1`: “inactive”.
For `CC(C)(Sc1cc(C(C)(C)C)c(O)c(C(C)(C)C)c1)Sc1cc(C(C)(C)C)c(O)c(C(C)(C)C)c1`, the cytotoxicity call is “inactive”.
For `C[C@@H]1CN([C@@H](C)CO)C(=O)c2cc(NC(=O)Nc3ccc(C(F)(F)F)cc3)ccc2O[C@H]1CN(C)Cc1ccc(-c2ccccc2)cc1` the value was “active”; for `COc1ccc(NC(=O)Nc2ccc3c(c2)CC(=O)N([C@H](C)CO)C[C@@H](C)[C@H](CN(C)Cc2ccc(C(F)(F)F)cc2)O3)cc1`, “inactive”; for `C[C@H](CO)N1C[C@H](C)[C@@H](CN(C)C(=O)NC2CCCCC2)Oc2ccc(NC(=O)Nc3cccc4ccccc34)cc2C1=O`, “inactive”.
Next, `C[C@H]1CN([C@@H](C)CO)S(=O)(=O)c2ccc(C#CC3(O)CCCC3)cc2O[C@@H]1CN(C)C(=O)Nc1ccccc1`: “inactive”; `COc1ccc(CN(C)C[C@H]2OCCCC[C@H](C)Oc3ccc(NC(=O)Nc4ccc(F)cc4)cc3C(=O)N([C@H](C)CO)C[C@H]2C)cc1`: “active”; `NC(=O)N1C(=O)[C@H]2[C@H](C1=O)[C@H]1C=C(CCCO)[C@@H]2[C@H](c2cccs2)N1Cc1cc2c(cc1Br)OCO2`: “inactive”.
For the molecule `COc1ccccc1CNC(=O)C[C@H]1C[C@H]2c3cc(NC(=O)c4ccc5c(c4)OCO5)ccc3O[C@H]2[C@@H](CO)O1`, the cytotoxicity call was “inactive”.
Next, `O=C1OC(CN2CCOCC2)CN1N=Cc1ccc([N+](=O)[O-])o1` (centres undefined): “active”.
Next, `C[C@H](CO)N1C[C@H](C)[C@H](CN(C)Cc2ccccc2)OCCCC[C@H](C)Oc2ccc(NC(=O)Nc3ccc(F)cc3)cc2C1=O`: “active”; `N[C@H]1CCCN(Cc2cccc(O)c2)C1`: “inactive”.
For `O=C(CCCl)NCCc1ccccc1`, the cytotoxicity call was “inactive”.
Turning to `Cc1noc(C)c1NC(=O)Nc1ccc2c(c1)C(=O)N([C@H](C)CO)C[C@@H](C)[C@H](CN(C)Cc1ccc(Cl)c(Cl)c1)OCCCC[C@@H](C)O2`, the cytotoxicity call is “inactive”.
Regarding `CC(C)(C)NC[C@@]1(CO)SC(N)=NC1=O`, the cytotoxicity call was “inactive”.
Next, `Cc1noc(C)c1S(=O)(=O)Nc1cccc2c1O[C@H](CN(C)Cc1ccncc1)[C@H](C)CN([C@@H](C)CO)C2=O`: “inactive”; `COc1ccccc1NC(=O)N(C)C[C@@H]1Oc2ncc(C#CCN(C)C)cc2C(=O)N([C@@H](C)CO)C[C@H]1C`: “active”; `C[C@H](CO)N1C[C@H](C)[C@H](CN(C)Cc2ccc(Cl)c(Cl)c2)Oc2ccc(NC(=O)Nc3ccc4c(c3)OCO4)cc2CC1=O`: “active”.
For the molecule `CC(C)NC(=O)Nc1ccc2c(c1)CC(=O)N([C@H](C)CO)C[C@H](C)[C@@H](CN(C)Cc1ccc(-c3ccccc3)cc1)O2`, the cytotoxicity call is “inactive”.
For `Cc1noc(C)c1NC(=O)N(C)C[C@H]1Oc2ccc(NS(=O)(=O)c3ccccc3)cc2C(=O)N([C@H](C)CO)C[C@@H]1C` the value was “inactive”; for `C[C@H]1CN([C@@H](C)CO)S(=O)(=O)c2ccc(C#CCN(C)C)cc2O[C@H]1CN(C)S(C)(=O)=O`, “inactive”.
Consider `C[C@H](CO)N1C[C@H](C)[C@@H](CN(C)Cc2ccc(C(=O)Nc3ccccc3N)cc2)Oc2ccc(NC(=O)Nc3ccc(F)cc3)cc2CC1=O`, for which the cytotoxicity call was “inactive”.
Next, `C[C@@H]1CN([C@@H](C)CO)C(=O)c2cc(NC(=O)Nc3ccc(F)cc3)ccc2O[C@@H](C)CCCCO[C@H]1CN(C)Cc1ccc2c(c1)OCO2`: “active”.

(Values after the antibiotic and cytotoxicity screens of Wong et al. (2023).)
